Assay results: ChEMBL document CHEMBL3988442, “University of Dundee, Small-Polar-MMV Screening Library” (2021)
For some assays here: Potency and affinity values are given separately.

What was measured:
Set-up in all cases: scale not given: direction of the effect not stated beside the values
[1] = target: Protein translocase subunit SecA (Escherichia coli (strain K12)) (UniProt P10408); assay: Assay to Identify E. coli SecA ATPase Inhibitors; type: functional; conditions: 30 µM
[2] = target: T1, Ubiquitin-activating enzyme e1, putative (Leishmania donovani (strain BPK282A1)) (UniProt E9BSI1); assay: Leishmania donovani Ubiquitin Activating Enzyme (LdE1); type: functional; conditions: 30 µM
T1 sequence (whole entry): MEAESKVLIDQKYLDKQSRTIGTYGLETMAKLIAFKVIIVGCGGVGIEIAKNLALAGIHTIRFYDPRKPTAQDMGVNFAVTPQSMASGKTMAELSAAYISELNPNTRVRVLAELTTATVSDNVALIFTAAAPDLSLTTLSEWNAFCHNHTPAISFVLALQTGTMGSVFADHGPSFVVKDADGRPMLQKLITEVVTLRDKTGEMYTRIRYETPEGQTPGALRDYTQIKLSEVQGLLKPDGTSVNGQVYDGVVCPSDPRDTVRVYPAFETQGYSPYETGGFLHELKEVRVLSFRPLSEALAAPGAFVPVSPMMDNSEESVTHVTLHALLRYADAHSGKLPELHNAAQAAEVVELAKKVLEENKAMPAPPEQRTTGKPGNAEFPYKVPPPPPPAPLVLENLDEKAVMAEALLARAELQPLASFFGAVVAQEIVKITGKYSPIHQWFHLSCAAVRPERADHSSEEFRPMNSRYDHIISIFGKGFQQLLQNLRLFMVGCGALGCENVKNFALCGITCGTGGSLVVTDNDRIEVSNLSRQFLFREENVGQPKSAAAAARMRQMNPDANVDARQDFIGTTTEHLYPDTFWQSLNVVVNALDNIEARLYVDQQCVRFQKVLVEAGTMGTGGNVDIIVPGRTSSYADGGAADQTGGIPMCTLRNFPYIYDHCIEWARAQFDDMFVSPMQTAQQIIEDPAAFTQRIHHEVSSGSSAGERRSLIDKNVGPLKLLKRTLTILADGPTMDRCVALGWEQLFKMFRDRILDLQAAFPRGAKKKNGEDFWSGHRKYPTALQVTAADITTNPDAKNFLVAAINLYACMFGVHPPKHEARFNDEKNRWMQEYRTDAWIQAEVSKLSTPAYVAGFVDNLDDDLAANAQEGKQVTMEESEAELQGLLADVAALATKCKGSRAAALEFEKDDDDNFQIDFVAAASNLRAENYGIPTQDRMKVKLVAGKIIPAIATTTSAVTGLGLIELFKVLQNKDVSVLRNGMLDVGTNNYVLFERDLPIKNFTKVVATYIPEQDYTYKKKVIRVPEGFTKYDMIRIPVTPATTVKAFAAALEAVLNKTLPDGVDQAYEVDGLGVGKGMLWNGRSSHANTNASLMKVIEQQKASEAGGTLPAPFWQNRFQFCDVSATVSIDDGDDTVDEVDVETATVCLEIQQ

[3] = target: AMP-activated protein kinase, AMPK (Homo sapiens) (UniProt P54646+O43741+P54619+Q9UGJ0+Q9Y478+Q13131+Q9UGI9); assay: AMP-dependent Kinase enzyme assay. An in vitro enzyme assay that detects ADP turnover that is directly proportional to AMPK activity. This uses naive AMPK that is activated during the assay with MK-8722; type: functional; conditions: 30 µM
[4] = target: Sialic acid-binding Ig-like lectin 9 (Homo sapiens) (UniProt Q9Y336); assay: Hs-Siglec9 ALPHAscreen SOP 20170721; conditions: 10 µM
Chain of Sialic acid-binding Ig-like lectin 9 (Homo sapiens) (Q9Y336 whole entry): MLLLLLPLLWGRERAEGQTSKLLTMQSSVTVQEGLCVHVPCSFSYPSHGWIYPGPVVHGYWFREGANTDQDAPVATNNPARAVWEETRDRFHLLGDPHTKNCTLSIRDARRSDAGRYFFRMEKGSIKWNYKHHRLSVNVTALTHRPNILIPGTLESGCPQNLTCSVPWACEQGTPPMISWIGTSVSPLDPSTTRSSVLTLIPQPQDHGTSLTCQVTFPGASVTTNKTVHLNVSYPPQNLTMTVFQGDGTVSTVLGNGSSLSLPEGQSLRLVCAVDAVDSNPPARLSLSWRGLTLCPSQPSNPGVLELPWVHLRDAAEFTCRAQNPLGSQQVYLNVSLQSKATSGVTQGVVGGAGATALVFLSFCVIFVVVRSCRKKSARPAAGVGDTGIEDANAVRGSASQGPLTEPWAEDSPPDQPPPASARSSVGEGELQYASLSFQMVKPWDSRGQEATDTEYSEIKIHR

[5] = system: Trypanosoma cruzi; assay: Trypanosoma cruzi phosphomannomutase and mannose-1-phosphate guanylyltransferase assay; type: functional; conditions: 10 µM
[6] = target: T2, Arginase-2, mitochondrial (Homo sapiens) (UniProt P78540); assay: in vitro enzyme assay to detect the production of urea directly proportional to the activity of Arginase II; type: functional; conditions: 33.3 µM; note: in the data most compounds retested in dose-response had high values
T2 sequence (whole entry): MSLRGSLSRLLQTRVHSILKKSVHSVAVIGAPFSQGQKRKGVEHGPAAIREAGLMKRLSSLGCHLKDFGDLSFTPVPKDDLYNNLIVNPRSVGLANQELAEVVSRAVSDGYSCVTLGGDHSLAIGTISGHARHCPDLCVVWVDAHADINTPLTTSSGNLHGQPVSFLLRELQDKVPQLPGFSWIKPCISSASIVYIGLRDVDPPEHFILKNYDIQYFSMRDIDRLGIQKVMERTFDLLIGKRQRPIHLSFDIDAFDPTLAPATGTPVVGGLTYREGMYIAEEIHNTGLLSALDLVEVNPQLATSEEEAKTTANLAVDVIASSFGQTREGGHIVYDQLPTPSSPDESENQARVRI

[7] = target: T3, Proteasome subunit beta (Trypanosoma cruzi) (UniProt O96673); assay: Trypanosoma cruzi proteasome chymotrypsin-like activity (TcProtChymo) assay.; note: in the data most compounds retested in dose-response had high values; type: functional; conditions: 9.37 µM
T3 sequence (whole entry): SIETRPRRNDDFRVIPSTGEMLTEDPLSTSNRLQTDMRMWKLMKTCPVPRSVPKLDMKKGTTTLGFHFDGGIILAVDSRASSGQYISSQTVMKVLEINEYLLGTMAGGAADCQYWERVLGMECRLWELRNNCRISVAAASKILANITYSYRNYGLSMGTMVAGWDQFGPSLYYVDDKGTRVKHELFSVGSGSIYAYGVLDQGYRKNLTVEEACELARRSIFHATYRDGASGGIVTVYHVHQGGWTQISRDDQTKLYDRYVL

[8] = species on record: Homo sapiens; assay: To identify inhibition of the IFN signalling (Jak-Stat) pathway via expression of an eGFP reporter gene under the control of an IFN-stimulated response element (ISRE) containing MxA promoter.; type: functional; conditions: 30 µM
[9] = target: T4, Tyrosyl-tRNA synthetase, putative (Trypanosoma cruzi (strain CL Brener)) (UniProt Q4DSP6); assay: Trypanosoma cruzi tyrosyl tRNA synthetase (TcYRS) _High Tyrosine SOP; type: functional; conditions: 30 µM; note: in the data most compounds retested in dose-response had high values
T4 sequence (whole entry): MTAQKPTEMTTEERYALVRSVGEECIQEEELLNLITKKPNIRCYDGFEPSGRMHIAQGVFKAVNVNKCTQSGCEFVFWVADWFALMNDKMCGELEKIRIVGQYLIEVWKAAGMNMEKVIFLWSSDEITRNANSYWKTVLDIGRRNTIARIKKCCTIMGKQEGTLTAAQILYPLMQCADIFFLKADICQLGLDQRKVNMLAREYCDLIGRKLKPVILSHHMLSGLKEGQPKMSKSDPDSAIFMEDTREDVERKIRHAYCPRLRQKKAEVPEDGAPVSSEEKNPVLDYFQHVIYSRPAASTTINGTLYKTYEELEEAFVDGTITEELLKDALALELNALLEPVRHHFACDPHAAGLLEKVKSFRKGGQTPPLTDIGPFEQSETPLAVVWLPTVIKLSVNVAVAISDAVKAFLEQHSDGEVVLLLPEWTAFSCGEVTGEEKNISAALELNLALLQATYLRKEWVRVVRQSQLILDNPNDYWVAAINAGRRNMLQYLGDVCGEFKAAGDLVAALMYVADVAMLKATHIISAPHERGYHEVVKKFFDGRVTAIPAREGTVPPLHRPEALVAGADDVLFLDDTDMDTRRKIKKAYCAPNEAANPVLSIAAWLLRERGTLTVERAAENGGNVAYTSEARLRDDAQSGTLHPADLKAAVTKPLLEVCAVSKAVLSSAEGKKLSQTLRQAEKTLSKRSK

[10] = target: T4, Tyrosyl-tRNA synthetase, putative (Trypanosoma cruzi (strain CL Brener)); assay: Trypanosoma cruzi tyrosyl tRNA synthetase (TcYRS) SOP; type: functional; conditions: 30 µM
[11] = target: Chromo domain-containing protein 1 (Saccharomyces cerevisiae (strain ATCC 204508 / S288c) (Baker's yeast)) (UniProt P32657); assay: ScCHD-1 Enzyme Inhibition Assay; type: functional; conditions: 30 µM; note: in the data most compounds retested in dose-response had high values
Chain of Chromo domain-containing protein 1 (Saccharomyces cerevisiae (strain ATCC 204508 / S288c) (Baker's yeast)) (P32657 whole entry, the tested form may be a part): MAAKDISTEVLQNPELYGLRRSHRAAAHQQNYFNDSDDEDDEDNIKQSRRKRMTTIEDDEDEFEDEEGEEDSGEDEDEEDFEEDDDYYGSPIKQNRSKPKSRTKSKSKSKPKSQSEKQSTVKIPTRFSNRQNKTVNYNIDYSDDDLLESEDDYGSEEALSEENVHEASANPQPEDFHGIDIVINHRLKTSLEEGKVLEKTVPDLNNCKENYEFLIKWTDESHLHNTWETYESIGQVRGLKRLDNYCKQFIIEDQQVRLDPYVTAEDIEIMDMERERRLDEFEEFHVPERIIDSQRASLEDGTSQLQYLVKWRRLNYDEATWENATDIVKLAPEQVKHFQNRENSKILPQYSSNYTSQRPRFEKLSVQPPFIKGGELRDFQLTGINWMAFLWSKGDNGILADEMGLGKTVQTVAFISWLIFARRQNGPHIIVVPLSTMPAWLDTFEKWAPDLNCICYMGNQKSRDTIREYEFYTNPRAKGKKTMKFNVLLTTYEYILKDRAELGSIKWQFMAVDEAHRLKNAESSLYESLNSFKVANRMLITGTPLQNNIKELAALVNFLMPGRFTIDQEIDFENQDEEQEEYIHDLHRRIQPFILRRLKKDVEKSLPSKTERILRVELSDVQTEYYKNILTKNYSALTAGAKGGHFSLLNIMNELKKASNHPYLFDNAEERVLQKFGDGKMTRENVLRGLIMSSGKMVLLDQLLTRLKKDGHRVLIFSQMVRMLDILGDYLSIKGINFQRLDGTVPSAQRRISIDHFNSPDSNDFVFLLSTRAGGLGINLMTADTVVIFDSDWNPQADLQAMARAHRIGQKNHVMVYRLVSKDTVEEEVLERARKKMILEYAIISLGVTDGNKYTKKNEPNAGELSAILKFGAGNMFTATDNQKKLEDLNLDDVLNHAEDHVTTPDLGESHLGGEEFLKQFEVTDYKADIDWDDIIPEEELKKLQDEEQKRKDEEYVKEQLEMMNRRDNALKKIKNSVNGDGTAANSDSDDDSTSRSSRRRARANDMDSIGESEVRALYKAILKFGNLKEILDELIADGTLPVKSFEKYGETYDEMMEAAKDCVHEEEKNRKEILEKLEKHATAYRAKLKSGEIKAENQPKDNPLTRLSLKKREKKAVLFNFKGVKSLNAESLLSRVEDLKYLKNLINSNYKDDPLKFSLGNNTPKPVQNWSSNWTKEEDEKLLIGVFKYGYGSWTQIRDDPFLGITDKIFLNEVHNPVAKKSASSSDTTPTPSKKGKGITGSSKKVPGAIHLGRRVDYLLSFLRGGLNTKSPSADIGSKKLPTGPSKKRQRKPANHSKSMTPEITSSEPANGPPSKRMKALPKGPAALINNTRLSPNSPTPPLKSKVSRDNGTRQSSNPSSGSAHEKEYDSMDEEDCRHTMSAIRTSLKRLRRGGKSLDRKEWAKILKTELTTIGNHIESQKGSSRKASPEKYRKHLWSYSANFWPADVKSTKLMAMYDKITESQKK

Chain of Protein translocase subunit SecA (Escherichia coli (strain K12)) (P10408 whole entry): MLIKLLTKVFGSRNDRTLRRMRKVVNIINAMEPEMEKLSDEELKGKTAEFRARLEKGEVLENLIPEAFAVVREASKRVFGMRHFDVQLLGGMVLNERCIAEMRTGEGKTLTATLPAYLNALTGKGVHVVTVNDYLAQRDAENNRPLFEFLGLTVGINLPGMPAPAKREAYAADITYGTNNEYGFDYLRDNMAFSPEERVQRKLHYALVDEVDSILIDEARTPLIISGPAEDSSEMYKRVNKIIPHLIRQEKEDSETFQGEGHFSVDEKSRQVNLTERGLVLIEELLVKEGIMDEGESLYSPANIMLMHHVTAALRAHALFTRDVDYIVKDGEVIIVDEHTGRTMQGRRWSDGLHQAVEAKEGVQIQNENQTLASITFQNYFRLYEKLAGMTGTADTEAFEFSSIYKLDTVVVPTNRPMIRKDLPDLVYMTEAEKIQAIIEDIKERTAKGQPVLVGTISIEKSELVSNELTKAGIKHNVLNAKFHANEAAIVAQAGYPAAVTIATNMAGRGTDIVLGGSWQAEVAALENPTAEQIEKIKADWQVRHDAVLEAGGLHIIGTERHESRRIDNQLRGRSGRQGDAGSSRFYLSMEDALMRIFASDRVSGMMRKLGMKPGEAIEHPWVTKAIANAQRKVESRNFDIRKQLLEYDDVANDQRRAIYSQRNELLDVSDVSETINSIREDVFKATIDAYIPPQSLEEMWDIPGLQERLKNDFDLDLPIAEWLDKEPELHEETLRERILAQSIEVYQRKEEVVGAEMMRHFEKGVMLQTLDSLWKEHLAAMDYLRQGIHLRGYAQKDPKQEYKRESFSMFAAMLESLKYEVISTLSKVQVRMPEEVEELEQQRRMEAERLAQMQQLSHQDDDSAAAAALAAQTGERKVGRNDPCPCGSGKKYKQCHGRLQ

| SMILES | Percent Effect [1] | Percent Effect [2] | Percent Effect [3] | Percent Effect [4] | Percent Effect [5] | Percent Effect [6] | Percent Effect [7] | Percent Effect [8] | Percent Effect [9] | Percent Effect [10] | Percent Effect [11] |
| --- | --- | --- | --- | --- | --- | --- | --- | --- | --- | --- | --- |
| O=C(NC1CCS(=O)(=O)C1)c1sccc1-c1ccc(F)cc1 (configuration not stated) | -6.43% | 5.41% | 2.1% | -6.95% | -4.4% | -0.248% | 8.15% | -15.8% | 0% | 6.17% | 11.7% |
| Cc1csc(N2CCCN(Cc3noc(C)n3)CC2)n1 | -2.54% | 3.8% | -4.18% | 0.549% | 2.36% | -7.1% | 15.9% | 11.2% | 5.21% | 7.59% | -16% |
| CC(=O)N1CC(=O)N(c2cnn(C)c2)CC12CCN(Cc1ccoc1)C2 (configuration not stated) | -1.18% | 5.41% | 1.2% | -0.95% | 1.95% | 1.25% | -1.61% | 5.16% | 2.97% | 11% | -1.77% |
| COC(=O)CCC(=O)N1CCc2[nH]nc(-c3ccc4c(c3)OCO4)c2C1 | -2.09% | 8.11% | 6.85% | 21.3% | 5.18% | 11.2% | 0.258% | -7.33% | 2.15% | 6.17% | -11.9% |
| O=C(CC1CC1)NCc1cc(=O)n2c(n1)CN(Cc1ccoc1)CCC2 | -2.92% | -11% | -1.08% | 0.919% | 7.34% | -1.2% | 18.9% | 4.85% | 3.12% | 6.17% | -3.77% |
| Cc1ncsc1C(=O)NCCn1nc(C2CCNC2)c2cccnc21 (configuration not stated) | -1.57% | -2.67% | 5.57% | 1.22% | 2.17% | 0.699% | 3.26% | -2.08% | 0% | 6.41% | 1.51% |
| COC(=O)c1cccc(C(=O)N2CCCCC2CCn2ccnc2C)c1 (configuration not stated) | -7.31% | 8% | 0.551% | 4.41% | 0.487% | -0.521% | 25.5% | 13.4% | 3.83% | 11.1% | -2.11% |
| COc1ccccc1S(=O)(=O)Nc1ccc2c(C(=O)O)c[nH]c2c1 | -5.95% | -10.4% | -64.6% | 10.9% | 8.05% | -4.98% | 8.28% | 14.3% | 0% | 12.2% | -7.94% |
| CCN1CCN(C2CCN(Cc3noc(C)n3)CC2)C1=O | -5.08% | 25.3% | -3.66% | -5.18% | 1.98% | 0.38% | 5.16% | -0.161% | 7.39% | 21.5% | -6.23% |
| O=C(NC1CCCN(c2ncccn2)C1)c1ccoc1 (configuration not stated) | -3.61% | 23.7% | -4.63% | -9.78% | -0.487% | 2.37% | 8.34% | 8.15% | 3.19% | 15.6% | -9.61% |
| CCCNCC1(O)CCCN(Cc2cccc(C)c2)C1=O (configuration not stated) | -3.44% | 0% | 3.08% | -2.93% | 1.57% | -1.82% | -2.66% | -21.7% | 3.23% | 5% | -1.9% |
| CCn1ncc2c1CCCC2NCc1cc(Cl)c(OC)c(OC)c1 (configuration not stated) | -5.26% | 12.7% | -8.16% | 14.8% | 3.31% | 3.04% | -0.901% | 66.8% | 9.36% | 21.5% | -6.2% |
| COc1c(CNC(c2nccn2C)C(C)C)c(C)nn1C (configuration not stated) | 1.37% | -5.26% | 0.924% | 13.8% | -2.07% | -2.68% | 2.84% | -7.86% | 6.37% | 0% | 4.67% |
| Cc1ncsc1CN1C[C@@H]2COC[C@]2(COc2ccc(C#N)cn2)C1 | -3.44% | -5.48% | -1.94% | 1.31% | 7.74% | -3.59% | 2.31% | -1.06% | 1.04% | 3.7% | 2.89% |
| CCn1ccnc1CN1CCN(CC(=O)NC(=O)NC2CC2)CC1 | -0.559% | 13.2% | 1.1% | 4.6% | 3.95% | 0% | 16.5% | -2.49% | 8.33% | 19.5% | -6.48% |
| COc1ccc(CCC(=O)NC2CCC(O)CC2)cc1OC (configuration not stated) | -5.53% | 13.2% | -3.83% | 13% | -0.654% | -3.24% | 2.12% | 7.63% | 2.46% | 6.17% | -1.04% |
| O=C(NCc1cccc(F)c1)N1CCC2(CC(=O)N(c3ccsc3)C2)C1 (configuration not stated) | -3.47% | 8.11% | -0.642% | -0.223% | 1.95% | 0.833% | 15.1% | -5.74% | 9.9% | 15.8% | -4.87% |
| Cc1noc([C@H]2C[C@H]3OCC[C@H]3N(S(=O)(=O)C3CC3)C2)n1 | 0.988% | 11% | -4.86% | 7.79% | -1.19% | -1.6% | 16.7% | 3.43% | 9.38% | 18.5% | -0.433% |
| CC(NC(=O)N(C)Cc1ccsc1)c1ccc2c(c1)CCC(=O)N2 (configuration not stated) | -0.422% | 15.8% | 5% | 7.35% | 1.13% | -3.06% | 1.67% | 3.81% | 1.47% | 17.1% | -3.52% |
| CCOCCC(=O)N1CCCN(Cc2csc(CC)n2)CC1 | -0.651% | 3.8% | 1.45% | 3.57% | -1.74% | 2.37% | 25.7% | 7.51% | 6.25% | 10.1% | -30.1% |
| CCOc1ccc(N2CCCN=C2NC(=O)c2cccc(Cl)c2)cc1 | -0.891% | 5.2% | 1.42% | 2.2% | -4.62% | -13.8% | 14.6% | 1.55% | 3.23% | 13.6% | 0.903% |
| CS(=O)(=O)N1CCOCC2(CN(Cc3ccsc3)CCO2)C1 (configuration not stated) | -4.51% | 5.48% | -1.43% | 5.15% | 7.14% | -4.39% | 8.82% | 10.5% | 5.21% | 6.17% | -0.73% |
